Source: the supplement of paper PMC11732987, “Enantioselective OTUD7B fragment discovery through chemoproteomics screening and high-throughput optimisation” (Communications Chemistry, 2025)
Values without a mark were called inactive.

Experiments:
Assay in all cases: log2 ratio of Biotin-Ahx-Ub-VS probe labelling (fragment/DMSO); higher = less target engagement (more negative = stronger competition), active = hit call of the paper (q ≤ 0.05, log2 ratio ≤ -1)
Conditions in all cases: compound concentration: 200 uM; treatment time: 3 h
[1] = biological target: T1, USP42 (UniProt Q9H9J4)
T1 sequence (whole entry): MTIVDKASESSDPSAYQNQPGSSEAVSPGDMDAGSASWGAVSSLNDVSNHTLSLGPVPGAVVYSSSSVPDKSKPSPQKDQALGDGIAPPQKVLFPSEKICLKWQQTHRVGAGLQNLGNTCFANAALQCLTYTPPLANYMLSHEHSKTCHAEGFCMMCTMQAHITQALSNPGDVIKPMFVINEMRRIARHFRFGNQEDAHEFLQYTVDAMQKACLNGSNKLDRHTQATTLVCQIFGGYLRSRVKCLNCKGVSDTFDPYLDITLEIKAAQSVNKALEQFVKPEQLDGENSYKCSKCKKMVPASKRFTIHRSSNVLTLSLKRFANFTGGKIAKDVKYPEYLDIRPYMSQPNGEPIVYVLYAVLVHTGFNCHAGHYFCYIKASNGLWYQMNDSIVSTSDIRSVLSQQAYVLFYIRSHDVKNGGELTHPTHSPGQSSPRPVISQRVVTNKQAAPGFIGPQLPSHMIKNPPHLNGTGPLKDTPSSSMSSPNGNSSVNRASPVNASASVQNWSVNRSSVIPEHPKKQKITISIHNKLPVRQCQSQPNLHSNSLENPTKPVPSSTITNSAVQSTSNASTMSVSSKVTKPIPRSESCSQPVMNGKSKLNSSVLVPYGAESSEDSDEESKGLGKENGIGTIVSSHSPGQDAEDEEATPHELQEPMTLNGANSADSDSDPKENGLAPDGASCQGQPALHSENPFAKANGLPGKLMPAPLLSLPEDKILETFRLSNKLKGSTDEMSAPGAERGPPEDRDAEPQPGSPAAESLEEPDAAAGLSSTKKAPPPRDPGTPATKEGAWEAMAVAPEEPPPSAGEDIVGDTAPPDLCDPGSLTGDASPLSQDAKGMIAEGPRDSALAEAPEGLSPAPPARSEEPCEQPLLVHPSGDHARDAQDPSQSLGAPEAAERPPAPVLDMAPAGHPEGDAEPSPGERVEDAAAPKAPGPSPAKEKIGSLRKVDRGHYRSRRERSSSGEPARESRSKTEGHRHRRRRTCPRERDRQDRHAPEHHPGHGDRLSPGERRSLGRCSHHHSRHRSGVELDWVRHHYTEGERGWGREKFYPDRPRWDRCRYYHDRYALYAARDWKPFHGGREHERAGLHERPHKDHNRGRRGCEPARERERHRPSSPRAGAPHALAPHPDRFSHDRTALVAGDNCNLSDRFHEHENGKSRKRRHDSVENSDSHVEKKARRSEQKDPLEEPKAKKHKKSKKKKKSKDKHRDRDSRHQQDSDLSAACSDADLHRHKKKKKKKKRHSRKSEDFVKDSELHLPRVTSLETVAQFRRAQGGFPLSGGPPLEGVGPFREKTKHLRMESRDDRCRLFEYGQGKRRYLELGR
Method in brief: (§1)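 HEK293T lysate, 495 µg per sample in Tris/CHAPS/IGEPAL buffer with protease inhibitors, was treated in triplicate with fragment at 200 µM or vehicle for 3 h and then with Biotin-Ahx-Ub-VS at 0.5 µM final for 1 h. Labelled DUBs were NeutrAvidin-enriched, digested with LysC and trypsin, and run by diaPASEF LC-MS/MS. Spectronaut label-free quantities were global-median-normalised, and values are average log2 fragment/vehicle ratios by unpaired t-test on proteins with ≥2 unique peptides.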

[2] = biological target: USP46 (UniProt P62068)
Method in brief: as §1

[3] = biological target: T2, USP47 (UniProt Q96K76)
T2 sequence (whole entry): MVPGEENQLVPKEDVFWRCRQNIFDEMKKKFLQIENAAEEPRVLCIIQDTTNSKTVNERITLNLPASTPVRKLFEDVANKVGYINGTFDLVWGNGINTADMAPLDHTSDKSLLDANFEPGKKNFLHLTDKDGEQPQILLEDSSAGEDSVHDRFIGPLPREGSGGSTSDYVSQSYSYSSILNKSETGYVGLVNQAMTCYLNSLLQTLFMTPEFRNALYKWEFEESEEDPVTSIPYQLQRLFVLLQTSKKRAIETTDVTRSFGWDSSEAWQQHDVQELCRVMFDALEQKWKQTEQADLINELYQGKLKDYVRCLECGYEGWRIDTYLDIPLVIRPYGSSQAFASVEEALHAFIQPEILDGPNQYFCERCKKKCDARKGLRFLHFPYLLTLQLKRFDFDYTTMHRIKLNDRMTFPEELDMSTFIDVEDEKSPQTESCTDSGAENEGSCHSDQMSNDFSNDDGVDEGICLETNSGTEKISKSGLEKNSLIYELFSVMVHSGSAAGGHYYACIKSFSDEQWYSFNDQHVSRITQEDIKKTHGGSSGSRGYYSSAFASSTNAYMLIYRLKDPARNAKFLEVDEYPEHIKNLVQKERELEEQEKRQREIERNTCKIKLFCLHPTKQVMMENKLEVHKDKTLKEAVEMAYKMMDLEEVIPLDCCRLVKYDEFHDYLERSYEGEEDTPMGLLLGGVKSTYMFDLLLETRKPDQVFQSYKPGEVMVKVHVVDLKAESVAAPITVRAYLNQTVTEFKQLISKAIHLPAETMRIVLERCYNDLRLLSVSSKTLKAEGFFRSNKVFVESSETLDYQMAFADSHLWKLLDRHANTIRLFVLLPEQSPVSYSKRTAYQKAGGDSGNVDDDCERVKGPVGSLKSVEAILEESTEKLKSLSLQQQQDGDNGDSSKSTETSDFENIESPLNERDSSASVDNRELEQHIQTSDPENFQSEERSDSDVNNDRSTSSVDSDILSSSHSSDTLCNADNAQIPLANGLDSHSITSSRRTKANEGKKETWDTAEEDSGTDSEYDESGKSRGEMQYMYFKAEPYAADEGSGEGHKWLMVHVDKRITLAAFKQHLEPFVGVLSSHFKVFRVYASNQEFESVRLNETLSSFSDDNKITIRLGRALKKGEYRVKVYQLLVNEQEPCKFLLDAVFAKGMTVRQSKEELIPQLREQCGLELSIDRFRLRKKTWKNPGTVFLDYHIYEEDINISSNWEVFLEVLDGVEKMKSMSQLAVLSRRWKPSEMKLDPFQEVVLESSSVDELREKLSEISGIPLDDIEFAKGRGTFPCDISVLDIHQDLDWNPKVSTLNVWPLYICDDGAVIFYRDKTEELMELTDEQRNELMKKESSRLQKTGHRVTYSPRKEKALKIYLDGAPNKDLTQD
Method in brief: as §1

[4] = biological target: T3, USP48 (UniProt Q86UV5)
T3 sequence (whole entry): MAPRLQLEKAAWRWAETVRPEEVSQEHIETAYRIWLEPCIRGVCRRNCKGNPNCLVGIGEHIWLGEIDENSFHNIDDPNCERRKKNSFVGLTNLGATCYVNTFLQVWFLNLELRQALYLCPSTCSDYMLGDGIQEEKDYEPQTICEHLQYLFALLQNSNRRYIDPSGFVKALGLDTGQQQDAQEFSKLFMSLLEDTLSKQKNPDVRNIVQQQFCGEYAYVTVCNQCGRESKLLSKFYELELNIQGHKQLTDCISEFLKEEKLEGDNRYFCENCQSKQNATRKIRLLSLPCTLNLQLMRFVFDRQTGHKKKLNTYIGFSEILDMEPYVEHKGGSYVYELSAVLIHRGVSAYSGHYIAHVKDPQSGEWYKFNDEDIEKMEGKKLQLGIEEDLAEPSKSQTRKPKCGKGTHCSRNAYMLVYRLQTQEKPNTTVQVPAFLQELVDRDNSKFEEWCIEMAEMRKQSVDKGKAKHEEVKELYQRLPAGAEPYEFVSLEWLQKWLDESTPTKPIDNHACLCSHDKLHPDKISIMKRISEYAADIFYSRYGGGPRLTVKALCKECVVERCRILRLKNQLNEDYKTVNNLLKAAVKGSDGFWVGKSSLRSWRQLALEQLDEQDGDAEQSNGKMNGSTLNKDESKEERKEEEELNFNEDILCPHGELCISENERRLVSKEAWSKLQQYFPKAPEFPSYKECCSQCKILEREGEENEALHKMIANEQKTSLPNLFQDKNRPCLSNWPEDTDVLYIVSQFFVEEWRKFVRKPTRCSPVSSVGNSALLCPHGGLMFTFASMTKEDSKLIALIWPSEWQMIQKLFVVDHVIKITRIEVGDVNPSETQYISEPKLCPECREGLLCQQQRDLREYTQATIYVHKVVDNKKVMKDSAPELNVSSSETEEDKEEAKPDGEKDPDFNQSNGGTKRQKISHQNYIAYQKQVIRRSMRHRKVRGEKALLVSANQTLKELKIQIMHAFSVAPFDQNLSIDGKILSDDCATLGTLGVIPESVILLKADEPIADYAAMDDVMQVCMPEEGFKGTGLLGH
Method in brief: as §1

[5] = biological target: T4, USP5 (UniProt P45974)
T4 sequence (whole entry): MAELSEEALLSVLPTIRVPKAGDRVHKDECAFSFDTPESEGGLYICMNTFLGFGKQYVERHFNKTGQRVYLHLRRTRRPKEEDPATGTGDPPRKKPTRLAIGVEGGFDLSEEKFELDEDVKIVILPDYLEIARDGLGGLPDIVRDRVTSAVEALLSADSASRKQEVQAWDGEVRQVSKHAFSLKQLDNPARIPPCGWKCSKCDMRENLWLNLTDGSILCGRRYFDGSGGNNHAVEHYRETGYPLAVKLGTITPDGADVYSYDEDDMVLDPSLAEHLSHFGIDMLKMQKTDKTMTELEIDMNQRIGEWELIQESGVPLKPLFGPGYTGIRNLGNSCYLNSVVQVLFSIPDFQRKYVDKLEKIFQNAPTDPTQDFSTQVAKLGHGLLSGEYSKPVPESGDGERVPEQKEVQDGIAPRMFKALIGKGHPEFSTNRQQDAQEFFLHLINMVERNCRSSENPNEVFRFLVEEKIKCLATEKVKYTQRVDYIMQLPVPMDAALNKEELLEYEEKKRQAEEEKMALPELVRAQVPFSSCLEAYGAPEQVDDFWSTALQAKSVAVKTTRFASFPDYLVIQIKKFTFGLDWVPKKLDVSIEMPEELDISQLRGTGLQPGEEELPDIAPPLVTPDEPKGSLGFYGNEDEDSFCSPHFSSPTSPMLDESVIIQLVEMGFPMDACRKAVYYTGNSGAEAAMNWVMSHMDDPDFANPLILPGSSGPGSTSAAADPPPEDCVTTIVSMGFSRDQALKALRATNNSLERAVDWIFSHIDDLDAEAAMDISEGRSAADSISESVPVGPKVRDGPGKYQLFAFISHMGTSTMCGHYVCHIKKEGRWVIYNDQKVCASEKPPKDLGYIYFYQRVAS
Method in brief: as §1

[6] = biological target: USP54 (UniProt Q70EL1)
Method in brief: as §1

[7] = biological target: USP7 (UniProt Q93009)
Method in brief: as §1

[8] = biological target: T5, USP8 (UniProt P40818)
T5 sequence (whole entry): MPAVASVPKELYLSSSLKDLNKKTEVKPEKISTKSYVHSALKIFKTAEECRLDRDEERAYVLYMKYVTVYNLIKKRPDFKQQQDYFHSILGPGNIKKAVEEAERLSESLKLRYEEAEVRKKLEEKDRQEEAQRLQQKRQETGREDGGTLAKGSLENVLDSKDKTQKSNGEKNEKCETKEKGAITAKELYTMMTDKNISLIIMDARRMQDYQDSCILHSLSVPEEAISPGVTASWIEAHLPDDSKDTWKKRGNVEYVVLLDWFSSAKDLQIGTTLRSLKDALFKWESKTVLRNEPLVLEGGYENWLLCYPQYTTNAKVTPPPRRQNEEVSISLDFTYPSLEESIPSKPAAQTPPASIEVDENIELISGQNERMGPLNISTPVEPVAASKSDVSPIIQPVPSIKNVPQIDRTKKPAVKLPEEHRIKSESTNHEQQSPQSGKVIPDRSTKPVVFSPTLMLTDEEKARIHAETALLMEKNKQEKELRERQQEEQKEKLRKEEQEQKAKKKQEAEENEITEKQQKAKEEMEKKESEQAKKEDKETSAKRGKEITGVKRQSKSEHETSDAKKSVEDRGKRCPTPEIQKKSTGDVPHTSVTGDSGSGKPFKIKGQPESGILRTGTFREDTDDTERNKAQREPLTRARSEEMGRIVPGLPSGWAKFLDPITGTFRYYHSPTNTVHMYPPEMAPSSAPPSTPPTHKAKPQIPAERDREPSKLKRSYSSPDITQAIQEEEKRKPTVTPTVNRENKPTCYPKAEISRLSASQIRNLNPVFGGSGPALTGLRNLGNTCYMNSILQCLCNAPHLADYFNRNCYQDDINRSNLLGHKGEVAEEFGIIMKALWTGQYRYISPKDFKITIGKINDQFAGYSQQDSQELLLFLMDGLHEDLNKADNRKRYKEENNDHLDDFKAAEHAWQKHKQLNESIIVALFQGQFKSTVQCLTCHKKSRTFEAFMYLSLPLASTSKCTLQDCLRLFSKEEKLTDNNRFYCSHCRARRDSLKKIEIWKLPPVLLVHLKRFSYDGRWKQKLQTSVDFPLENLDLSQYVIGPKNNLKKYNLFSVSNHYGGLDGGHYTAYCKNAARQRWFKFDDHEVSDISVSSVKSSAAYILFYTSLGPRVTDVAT
Method in brief: as §1

[9] = biological target: USP9X (UniProt Q93008)
Method in brief: as §1

[10] = biological target: UniProt O00487
Method in brief: as §1

Sequence of USP54 (Q70EL1 whole entry): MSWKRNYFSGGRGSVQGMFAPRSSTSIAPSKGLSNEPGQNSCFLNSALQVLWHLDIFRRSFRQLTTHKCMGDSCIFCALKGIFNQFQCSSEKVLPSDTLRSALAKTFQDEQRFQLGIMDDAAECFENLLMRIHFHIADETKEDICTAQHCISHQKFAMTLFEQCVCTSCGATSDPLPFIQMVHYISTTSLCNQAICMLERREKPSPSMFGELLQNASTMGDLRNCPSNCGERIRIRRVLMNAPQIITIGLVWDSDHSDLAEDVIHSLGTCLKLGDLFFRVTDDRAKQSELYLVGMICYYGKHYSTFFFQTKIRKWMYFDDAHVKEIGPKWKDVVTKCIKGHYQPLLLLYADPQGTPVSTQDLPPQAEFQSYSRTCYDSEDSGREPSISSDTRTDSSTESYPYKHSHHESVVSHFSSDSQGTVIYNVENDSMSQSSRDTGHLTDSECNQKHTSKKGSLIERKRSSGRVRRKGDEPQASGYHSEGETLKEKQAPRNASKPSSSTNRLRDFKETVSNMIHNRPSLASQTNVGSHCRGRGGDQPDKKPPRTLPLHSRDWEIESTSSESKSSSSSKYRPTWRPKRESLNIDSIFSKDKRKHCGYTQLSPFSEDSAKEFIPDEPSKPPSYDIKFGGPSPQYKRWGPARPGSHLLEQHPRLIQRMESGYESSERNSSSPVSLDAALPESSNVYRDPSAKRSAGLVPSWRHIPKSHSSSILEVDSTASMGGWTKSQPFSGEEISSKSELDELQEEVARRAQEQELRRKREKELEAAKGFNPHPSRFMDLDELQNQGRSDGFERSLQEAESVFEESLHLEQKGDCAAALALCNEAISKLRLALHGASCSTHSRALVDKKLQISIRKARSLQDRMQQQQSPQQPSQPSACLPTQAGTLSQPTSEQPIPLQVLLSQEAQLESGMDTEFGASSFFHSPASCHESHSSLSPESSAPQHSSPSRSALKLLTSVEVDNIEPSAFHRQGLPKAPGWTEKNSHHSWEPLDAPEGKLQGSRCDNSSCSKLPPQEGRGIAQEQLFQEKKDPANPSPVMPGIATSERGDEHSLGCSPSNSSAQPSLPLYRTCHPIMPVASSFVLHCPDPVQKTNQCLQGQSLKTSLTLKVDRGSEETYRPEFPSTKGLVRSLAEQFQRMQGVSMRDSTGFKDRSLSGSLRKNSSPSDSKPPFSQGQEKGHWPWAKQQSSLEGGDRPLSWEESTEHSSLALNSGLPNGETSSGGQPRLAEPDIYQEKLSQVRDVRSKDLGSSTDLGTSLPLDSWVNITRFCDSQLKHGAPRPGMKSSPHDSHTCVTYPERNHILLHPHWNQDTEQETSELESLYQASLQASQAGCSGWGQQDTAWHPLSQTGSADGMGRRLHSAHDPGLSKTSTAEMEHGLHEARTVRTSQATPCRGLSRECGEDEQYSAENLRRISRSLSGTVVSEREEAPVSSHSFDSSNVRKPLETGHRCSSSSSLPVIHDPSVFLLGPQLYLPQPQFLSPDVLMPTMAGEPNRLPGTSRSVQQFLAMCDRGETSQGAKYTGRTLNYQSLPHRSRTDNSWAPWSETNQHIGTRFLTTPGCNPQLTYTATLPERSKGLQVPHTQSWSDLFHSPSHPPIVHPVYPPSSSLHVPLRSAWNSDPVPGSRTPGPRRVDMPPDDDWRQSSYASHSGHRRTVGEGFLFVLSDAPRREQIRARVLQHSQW
Sequence of USP9X (Q93008 whole entry): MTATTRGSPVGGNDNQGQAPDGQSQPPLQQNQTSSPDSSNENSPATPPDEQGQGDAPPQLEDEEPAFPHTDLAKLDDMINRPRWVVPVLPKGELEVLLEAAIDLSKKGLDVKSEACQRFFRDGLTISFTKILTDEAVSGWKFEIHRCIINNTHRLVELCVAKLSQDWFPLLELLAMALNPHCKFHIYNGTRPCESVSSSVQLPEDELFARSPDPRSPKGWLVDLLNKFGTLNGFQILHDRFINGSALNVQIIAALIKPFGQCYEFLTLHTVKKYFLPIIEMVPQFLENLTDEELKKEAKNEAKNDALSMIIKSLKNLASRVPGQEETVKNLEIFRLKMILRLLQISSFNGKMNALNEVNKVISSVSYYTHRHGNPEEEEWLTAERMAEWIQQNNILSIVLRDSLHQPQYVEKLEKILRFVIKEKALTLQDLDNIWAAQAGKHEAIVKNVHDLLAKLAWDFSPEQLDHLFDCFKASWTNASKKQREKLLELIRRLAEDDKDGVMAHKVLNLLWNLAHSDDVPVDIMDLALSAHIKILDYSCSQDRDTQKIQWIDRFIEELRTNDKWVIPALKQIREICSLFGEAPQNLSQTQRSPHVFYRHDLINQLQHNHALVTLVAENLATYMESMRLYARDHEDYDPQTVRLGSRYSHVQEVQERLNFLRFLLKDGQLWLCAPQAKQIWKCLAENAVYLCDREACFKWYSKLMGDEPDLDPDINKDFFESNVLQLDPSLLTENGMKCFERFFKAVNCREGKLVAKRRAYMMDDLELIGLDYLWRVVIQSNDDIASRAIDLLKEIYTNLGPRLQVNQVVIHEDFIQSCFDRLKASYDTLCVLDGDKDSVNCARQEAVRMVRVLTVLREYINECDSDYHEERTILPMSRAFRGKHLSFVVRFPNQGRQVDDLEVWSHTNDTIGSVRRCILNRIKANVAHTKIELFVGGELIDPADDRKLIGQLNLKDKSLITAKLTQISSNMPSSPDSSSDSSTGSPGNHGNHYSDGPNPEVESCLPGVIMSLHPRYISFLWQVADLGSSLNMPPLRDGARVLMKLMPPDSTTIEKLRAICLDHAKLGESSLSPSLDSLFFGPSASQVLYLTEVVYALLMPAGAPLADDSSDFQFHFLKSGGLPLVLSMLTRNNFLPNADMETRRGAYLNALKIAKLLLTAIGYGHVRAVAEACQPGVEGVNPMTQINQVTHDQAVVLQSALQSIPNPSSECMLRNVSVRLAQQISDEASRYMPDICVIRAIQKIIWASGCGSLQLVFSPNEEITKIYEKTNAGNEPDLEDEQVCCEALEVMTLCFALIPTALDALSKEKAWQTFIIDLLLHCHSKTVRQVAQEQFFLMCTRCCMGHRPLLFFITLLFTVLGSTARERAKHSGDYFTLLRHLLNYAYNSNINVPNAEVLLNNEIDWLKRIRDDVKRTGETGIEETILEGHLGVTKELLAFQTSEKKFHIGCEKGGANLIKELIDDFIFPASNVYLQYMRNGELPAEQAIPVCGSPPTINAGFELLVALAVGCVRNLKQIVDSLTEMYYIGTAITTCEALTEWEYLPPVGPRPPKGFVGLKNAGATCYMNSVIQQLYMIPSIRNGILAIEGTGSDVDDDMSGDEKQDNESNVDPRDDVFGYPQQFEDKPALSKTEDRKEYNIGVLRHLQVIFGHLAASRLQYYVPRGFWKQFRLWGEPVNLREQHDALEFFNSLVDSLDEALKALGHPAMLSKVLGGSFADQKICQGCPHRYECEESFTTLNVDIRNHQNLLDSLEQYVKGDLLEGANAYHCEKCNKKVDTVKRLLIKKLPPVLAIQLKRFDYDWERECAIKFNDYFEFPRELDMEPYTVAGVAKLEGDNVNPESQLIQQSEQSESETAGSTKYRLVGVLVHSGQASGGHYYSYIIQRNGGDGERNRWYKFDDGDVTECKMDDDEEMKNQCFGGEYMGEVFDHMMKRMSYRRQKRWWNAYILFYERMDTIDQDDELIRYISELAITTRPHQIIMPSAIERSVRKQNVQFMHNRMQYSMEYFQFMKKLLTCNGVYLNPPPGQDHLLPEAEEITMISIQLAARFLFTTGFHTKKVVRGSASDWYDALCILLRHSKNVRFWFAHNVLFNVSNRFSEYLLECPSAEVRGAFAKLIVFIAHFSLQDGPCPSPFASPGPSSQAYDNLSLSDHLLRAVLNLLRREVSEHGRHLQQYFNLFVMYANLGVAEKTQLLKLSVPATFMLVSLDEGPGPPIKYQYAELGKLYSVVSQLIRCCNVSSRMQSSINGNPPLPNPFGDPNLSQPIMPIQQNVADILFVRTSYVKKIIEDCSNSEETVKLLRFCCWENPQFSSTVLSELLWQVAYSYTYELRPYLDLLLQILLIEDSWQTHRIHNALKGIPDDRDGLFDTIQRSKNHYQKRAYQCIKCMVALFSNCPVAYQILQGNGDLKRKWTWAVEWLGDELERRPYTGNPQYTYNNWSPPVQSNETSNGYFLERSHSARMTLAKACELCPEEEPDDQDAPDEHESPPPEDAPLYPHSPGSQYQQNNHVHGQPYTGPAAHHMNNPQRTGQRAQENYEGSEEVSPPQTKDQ
Sequence of UniProt O00487 (O00487 whole entry): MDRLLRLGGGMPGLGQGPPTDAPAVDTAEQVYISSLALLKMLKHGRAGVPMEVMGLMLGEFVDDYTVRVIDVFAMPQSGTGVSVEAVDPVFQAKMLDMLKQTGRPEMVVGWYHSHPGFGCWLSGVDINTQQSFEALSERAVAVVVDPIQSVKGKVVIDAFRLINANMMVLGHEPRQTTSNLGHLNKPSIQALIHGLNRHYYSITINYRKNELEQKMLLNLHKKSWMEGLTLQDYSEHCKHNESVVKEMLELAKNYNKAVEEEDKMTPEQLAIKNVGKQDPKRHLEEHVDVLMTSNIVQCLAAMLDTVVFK
Sequence of USP46 (P62068 whole entry): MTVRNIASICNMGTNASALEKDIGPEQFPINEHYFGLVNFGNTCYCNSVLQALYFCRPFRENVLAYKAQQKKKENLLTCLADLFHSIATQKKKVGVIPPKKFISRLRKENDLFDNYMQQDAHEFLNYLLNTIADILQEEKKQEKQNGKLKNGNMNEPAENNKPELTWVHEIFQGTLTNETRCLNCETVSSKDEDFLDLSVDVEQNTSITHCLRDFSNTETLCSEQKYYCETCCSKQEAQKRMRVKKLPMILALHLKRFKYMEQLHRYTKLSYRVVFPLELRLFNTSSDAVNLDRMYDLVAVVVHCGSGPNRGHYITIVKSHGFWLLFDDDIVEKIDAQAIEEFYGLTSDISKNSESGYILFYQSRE

Structure (SMILES)	log2 ratio of Biotin-Ahx-Ub-VS probe labelling [1]	log2 ratio of Biotin-Ahx-Ub-VS probe labelling [2]	log2 ratio of Biotin-Ahx-Ub-VS probe labelling [3]	log2 ratio of Biotin-Ahx-Ub-VS probe labelling [4]	log2 ratio of Biotin-Ahx-Ub-VS probe labelling [5]	log2 ratio of Biotin-Ahx-Ub-VS probe labelling [6]	log2 ratio of Biotin-Ahx-Ub-VS probe labelling [7]	log2 ratio of Biotin-Ahx-Ub-VS probe labelling [8]	log2 ratio of Biotin-Ahx-Ub-VS probe labelling [9]	log2 ratio of Biotin-Ahx-Ub-VS probe labelling [10]
O=C(CCl)Nc1ccc(F)cc1F	-0.555	-0.0216	-0.211	-0.0331	-0.0493	0.615	-0.0738	-0.257	-0.218	-0.099
O=C(CCl)N1CCc2sccc2C1	0.32	-0.578	-0.774	-0.677	-0.108	-0.356	-1.34 (active)	0.015	-0.286	0.0182
O=C(CCl)N(C1=CCCCC1)C1CC1	0.331	-0.1	-0.571	-0.64	0.124	0.551	-0.612	-0.00831	-0.0905	-0.232
